Experimental findings from PubChem BioAssay (EPA / NIEHS) are described below.

“And” between values parts separate entries of the source, which are not always exact repeats. Equal values may be shown once. Some compounds were tested as several samples or in several runs, with calls that do not always agree. The source made the active and inactive calls. How the source made its calls: active means hit-call score of the fitted dose curve at least 0.9, where 1 is the maximum; inactive means score below 0.9.

Read-out in assay [1]: Matrix Metallopeptidase 1 (MMP1), MMP1 (gene 4312)
Description: BSK_MyoF_MMP1: BioMAP Diversity Plus: MyoF Assay for Matrix Metallopeptidase 1 (MMP1) Biomarker Activity (AID 2284268). The following applies: primary human lung fibroblasts. The procedure, abridged: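 Human lung fibroblasts (MyoF system) exposed to chemical for 24 h in 96-well format; MMP1 biomarker quantified by ELISA, with activity fitted in the positive direction relative to DMSO baseline.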

Read-out in assay [2]: TIMP metallopeptidase inhibitor 1 (TIMP1), TIMP1 (gene 7076)
Description: BSK_MyoF_TIMP1: BioMAP Diversity Plus: MyoF Assay for TIMP metallopeptidase inhibitor 1 (TIMP1) Biomarker Activity (AID 2284269). To be noted: primary human lung fibroblasts. The method, boiled down: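 ELISA quantified TIMP-1 levels after 24 h dosing of primary human lung fibroblasts, with DMSO as baseline. Parallel SRB total protein staining (0.1% SRB after TCA fixation, 560 nm) flagged overt cytotoxicity.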

Read-out in assay [3]: Matrix Metallopeptidase 3 (MMP3), MMP3 (gene 4314)
Description: BSK_BF4T_MMP3: BioMAP Diversity Plus: BF4T Assay for Matrix Metallopeptidase 3 (MMP3) Biomarker Activity (AID 2284271). The following applies: primary human bronchial epithelial cells with fibroblasts. The method, boiled down: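 MMP-3 level read by ELISA after 24 h chemical exposure of bronchial epithelial cell/dermal fibroblast co-cultures, fitted upward relative to DMSO. Parallel cultures stained with 0.1% SRB after TCA fixation gauge overt cytotoxicity.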

Read-out in assay [4]: Tissue plasminogen activator (tPA), PLAT (gene 5327)
Kind of assay: BSK_BF4T_tPA: BioMAP Diversity Plus: BF4T Assay for Tissue plasminogen activator (tPA) Biomarker Activity (AID 2284272). To be noted: primary human bronchial epithelial cells with fibroblasts. The method, boiled down:
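tPA level quantified by ELISA at 24 h post-treatment in bronchial epithelial/dermal fibroblast co-cultures, gain of signal scored against DMSO baseline. Parallel cultures stained with 0.1% SRB (560 nm) to flag overt cytotoxicity.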

Assay [5] can be described thus: BSK_BF4T_SRB: Viability Assessment in the BioMAP Diversity Plus: BF4T Assay (AID 2284274).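 On AC50: measured 24 h after compound addition.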 The following applies: primary human bronchial epithelial cells with fibroblasts. The method, boiled down: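 Cytotoxicity measured as total protein: cells fixed with 10% TCA, stained with 0.1% SRB, read at 560 nm. Bronchial epithelial/dermal fibroblast co-culture, 24 h after dosing, with positive-direction fitting relative to DMSO.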

Read-out in assay [6]: urokinase Plasminogen Activator (uPA), PLAU (gene 5328)
Kind of assay: BSK_BF4T_uPA: BioMAP Diversity Plus: BF4T Assay for urokinase Plasminogen Activator (uPA) Biomarker Activity (AID 2284275). The following applies: primary human bronchial epithelial cells with fibroblasts. The procedure, abridged: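 uPA levels measured by ELISA at 24 hours in BF4T cultures (bronchial epithelial cells plus dermal fibroblasts) and compared with DMSO; cytotoxicity tracked in parallel cultures by sulforhodamine B staining.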

Read-out in assay [7]: Matrix Metallopeptidase 9 (MMP9), MMP9 (gene 4318)
Kind of assay: BSK_BF4T_MMP9: BioMAP Diversity Plus: BF4T Assay for Matrix Metallopeptidase 9 (MMP9) Biomarker Activity (AID 2284276). To be noted: primary human bronchial epithelial cells with fibroblasts. The procedure, abridged:
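MMP-9 levels were measured by ELISA after 24 h exposure of bronchial epithelial cell/dermal fibroblast co-cultures, with DMSO as baseline. Parallel cultures were stained with 0.1% SRB after TCA fixation, read at 560 nm, to flag overt cytotoxicity.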

Read-out in assay [8]: Interleukin-8 (IL8), CXCL8 (gene 3576)
Kind of assay: BSK_IMphg_IL8: BioMAP Diversity Plus: IMphg Assay for Interleukin-8 (IL8) Biomarker Activity (AID 2284277). To be noted: primary human endothelial cells with macrophages. The procedure, abridged: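 IL-8 levels were measured by ELISA 24 h after dosing in primary human venular endothelial cell–macrophage cultures, referenced to DMSO; parallel SRB staining monitored overt cytotoxicity.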

Read-out in assay [9]: Matrix Metallopeptidase 1 (MMP1), MMP1 (gene 4312)
Kind of assay: BSK_BF4T_MMP1: BioMAP Diversity Plus: BF4T Assay for Matrix Metallopeptidase 1 (MMP1) Biomarker Activity (AID 2284270). To be noted: primary human bronchial epithelial cells with fibroblasts. The procedure, abridged:
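MMP-1 quantified by ELISA in primary human bronchial epithelial/dermal fibroblast co-cultures, 24 hours post-dosing, with DMSO as baseline; parallel sulforhodamine B staining (560 nm) tracks overt cytotoxicity.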

Read-out in assay [10]: Plasminogen Activator Inhibitor-1 (PAI1), SERPINE1 (gene 5054)
Kind of assay: BSK_BF4T_PAI1: BioMAP Diversity Plus: BF4T Assay for Plasminogen Activator Inhibitor-1 (PAI1) Biomarker Activity (AID 2284273). To be noted: primary human bronchial epithelial cells with fibroblasts. The procedure, abridged:
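PAI-1 levels quantified by ELISA 24 h post-dosing in bronchial epithelial cell plus dermal fibroblast cultures. Signal gain referenced to DMSO baseline. Sulforhodamine B total-protein staining of parallel wells checked cytotoxicity.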

The term AC50 denotes the concentration giving half of the maximal activity seen. Take `CCN(CCO)S(=O)(=O)C(F)(F)C(F)(F)C(F)(F)C(F)(F)C(F)(F)C(F)(F)C(F)(F)C(F)(F)F`: the AC50 was 7.69 µM (active) and 8.4 µM (active) in [1]; 30 µM (active) in assay [2]; 24 µM (active) in assay [3]; 13.6 µM (active) in assay [4]; 50.9 µM (active) in assay [8]. The outcome in assay [2], in [3], in [4], in assay [5], in assay [6] and in assay [7] was inactive. For the same molecule, the result in assay [8] was inactive.

Consider `O=C(O)C(F)(F)C(F)(F)C(F)(F)C(=O)O`, for which the outcome in assay [1], in [2], in assay [9], in [3], in assay [4] and in assay [5] was inactive. In addition, the outcome in assay [6], in [7] and in assay [8] was inactive.

For `CCN(CC)c1ccc2c(c1)Oc1cc(N(CC)CC)ccc1C21OC(=O)c2ccccc21`, the outcome in assay [1] and in [2] was inactive.

Regarding `CC(C)(C)c1cc(CCC(=O)NCCCCCCNC(=O)CCc2cc(C(C)(C)C)c(O)c(C(C)(C)C)c2)cc(C(C)(C)C)c1O`, the result in assay [1] and in assay [2] was inactive.

In the case of `O=C(O)C(F)(F)OC(F)(F)C(F)(F)OC(F)(F)C(F)(F)OC(F)(F)F`, the outcome in assay [1], in [2], in assay [3], in [4], in assay [5] and in assay [6] was inactive. Besides, the result in assay [7] and in assay [8] was inactive. For the same molecule, the AC50 in assay [2] is 6.35 µM (active); in assay [4], 20 µM (active) and 5.38 µM (active); in assay [8] it was 5.47 µM (active) and 14.2 µM (active).

Consider `Cc1ccc(O)c(-n2nc3ccccc3n2)c1`, for which the outcome in assay [1] and in [2] was inactive.

Turning to `CC(C)CCCC(C)CCO` (centres undefined), the AC50 in assay [1] is 33.7 µM (active). Besides, in assay [2], the outcome was inactive.

In the case of `CCN(CC)c1ccc(C=O)c(O)c1`, the result in assay [1] and in assay [2] was inactive.

Take `O=C(O)C(F)(F)C(F)(F)C(F)(F)C(F)(F)C(F)(F)C(F)(F)C(F)F`: the result in [1], in assay [2], in assay [9], in assay [3], in [4] and in [5] was inactive. Further, the result in [6] and in assay [7] was inactive. In addition, the AC50 in [8] was 30 µM (active) and 21.7 µM (active) and 32.1 µM (active).

Turning to `OCC(F)(F)C(F)(F)C(F)(F)C(F)(F)C(F)(F)C(F)(F)C(F)(F)C(F)(F)CO`, the AC50 in [1] is 49.5 µM (active); in assay [3], 19.3 µM (active); in [4], 9.85 µM (active) and 12.6 µM (active); in assay [10], 15.1 µM (active) and 13.6 µM (active); in assay [5], 26.2 µM (active) and 30 µM (active); in assay [7], 27.6 µM (active) and 23.7 µM (active). In addition, the AC50 in assay [8] is 48.8 µM (active) and 48.9 µM (active). Besides, the outcome in [1], in [2], in assay [3] and in [6] was inactive.

In the case of `NCC(F)(F)C(F)(F)C(F)(F)C(F)(F)C(F)(F)C(F)(F)F`, the result in assay [1], in assay [2], in assay [9], in assay [3], in assay [4] and in assay [5] was inactive. Besides, the outcome in assay [6], in assay [7] and in [8] was inactive. Moreover, the AC50 in assay [7] is 778 nM (active).

For the molecule `Brc1nc2ccccc2s1`, the result in assay [1] and in [2] was inactive.

In the case of `Nc1cc([N+](=O)[O-])cc(Cl)c1O`, the result in assay [1] and in [2] was inactive.

Consider `O=C=Nc1cccc2c(N=C=O)cccc12`, for which the result in [1] and in assay [2] was inactive.

Regarding `CCOC(C=C(C)CCC=C(C)C)OCC`, the AC50 in assay [1] was 31.3 µM (active); in [2] it was 3.97 µM (active).

With `C[C@]12CC[C@H]3C(=CCc4cc(O)ccc43)[C@@H]1CCC2=O`, the outcome in assay [1] and in [2] was inactive.

For `Cc1cc(O)c(C(C)(C)C)cc1C(C)(C)C`, the AC50 was 9.48 µM (active) in [1] and 7.71 µM (active) in [2].

`CCN(CC)c1ccc(N=Nc2ccccc2)cc1`: the AC50 in [1] was 5.14 µM (active). Moreover, the outcome in assay [2] was inactive.

For the molecule `CCN(CC)c1ccc(C=O)cc1`, the result in [1] and in assay [2] was inactive.

Regarding `OCCCCC(F)(F)C(F)(F)C(F)(F)C(F)(F)F`, the outcome in [1], in assay [2], in [9], in assay [3], in assay [4] and in assay [5] was inactive. Moreover, the outcome in [6], in [7] and in assay [8] was inactive.

As to `OCCCC(F)(F)C(F)(F)C(F)(F)C(F)(F)C(F)(F)C(F)(F)C(F)(F)C(F)(F)F`, the AC50 in assay [1] was 16.3 µM (active); in assay [2], 14.5 µM (active) and 13.7 µM (active); in assay [3], 40.1 µM (active) and 40.6 µM (active); in assay [4], 22.1 µM (active) and 21 µM (active); in [5], 31.6 µM (active) and 29.4 µM (active); in assay [6] it was 22.5 µM (active) and 19.4 µM (active). In [7], the AC50 was 30 µM (active) and 17.2 µM (active). Moreover, the outcome in assay [1] and in [8] was inactive.

`O=C(c1ccccc1)c1ccc(O)cc1O`: the outcome in assay [1] and in assay [2] was inactive.

Take `O=C=NCc1cccc(CN=C=O)c1`: the result in assay [1] and in [2] was inactive.

For the molecule `Cc1cc(C)c(O)c(C(C)(C)C)c1`, the result in assay [1] was inactive. Also, the AC50 in assay [2] was 31.6 µM (active).

As to `O=C(O)CCC(F)(F)C(F)(F)C(F)(F)F`, the outcome in assay [1], in assay [2], in assay [9], in assay [3], in assay [4] and in assay [5] was inactive. The outcome in assay [6], in [7] and in assay [8] was inactive.

As for `Cc1ccc(S(=O)(=O)C(I)I)cc1`, the AC50 in [1] is 11.2 µM (active); in assay [2], 5.97 µM (active).

Regarding `CC1=CC2C3C=CC(C3)C2C1C` (centres undefined), the outcome in [1] and in assay [2] was inactive.

`Cc1cnccn1`: the outcome in assay [1] and in assay [2] was inactive.

Regarding `O=C1C=CC(=O)N1c1ccc(Cc2ccc(N3C(=O)C=CC3=O)cc2)cc1`, the values for the AC50 in assay [1] and in assay [2] were 11.7 µM (active) and 5.94 µM (active), respectively.

`CCOC(=O)CC(=O)C(F)(F)C(F)(F)F`: the outcome in assay [1], in [2], in [9], in assay [3], in [4] and in assay [5] was inactive. The result in [6], in assay [7] and in assay [8] was inactive.

As for `NS(=O)(=O)C(F)(F)C(F)(F)C(F)(F)C(F)(F)C(F)(F)C(F)(F)F`, the result in assay [1], in assay [2], in assay [3], in [4], in assay [5] and in assay [6] was inactive. In addition, in [7], the result was inactive. The AC50 in assay [3] was 49.5 µM (active); in assay [8] it was 16.3 µM (active) and 8.64 µM (active).

As to `O=C1c2c(O)ccc(Nc3ccc(CCO)cc3)c2C(=O)c2c([N+](=O)[O-])ccc(O)c21`, in assay [1], the concentration at half-maximal activity (AC50) was 11 µM (active). Moreover, the outcome in assay [2] was inactive.
